In the library only some 12% were active in any assay of this set; here they are far more common.
Pf growth 48h – inhibits P. falciparum growth in the first generation, 48 h; hit rate 5.9% among 310,000; P. falciparum luciferase growth in erythrocytes, 48 h; Potency, µM (highest dose often 28.7 µM), for inactives: at the top dose activity change, negative = inhibition, actives largely listed as inhibitors; further: on the % scale 0 is the no-effect control and ±100 the full control effect
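Compounds are pin-transferred into medium, infected erythrocytes (2% hematocrit, 0.1% parasitemia final) are added, and plates sit one parasite generation at 37 C in 5% CO2. Detection reagent is then added and luminescence measured.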
Pf growth 96h – P. falciparum growth inhibition at 96 hours. hit rate 6.9% among 320,000. AID 504834. P. falciparum luciferase reporter growth, 96 h. Potency, µM (highest dose often 28.7 µM), inactives show top-dose activity change, negative = inhibition, usual class: inhibitors; further: on the % scale 0 is the no-effect control and ±100 the full control effect
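Two parasite generations (96 h, 37 C, 5% CO2) of compound exposure in infected erythrocytes (0.05% parasitemia, 2% hematocrit). Luciferase-reporter P. falciparum; decreased luminescence indicates inhibited growth, aimed at apicoplast-acting delayed death.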
HCV inh – inhibitors of hepatitis C virus infection. Potency, µM (top dose mostly 41.8 µM), for inactives: top-dose activity change, negative = inhibition, most hits filed as inhibitors. AID 651820. Huh7.5.1 HCVcc-Cre infection, luciferase reporter, 44 h. hit rate 3.4% among 340,000; further: on the % scale 0 is the no-effect control and ±100 the full control effect
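A cell-based infection assay in which seeded cells (1,000 per well) receive test compound after 4 h, are inoculated with HCVcc-Cre at approximately 0.5 moi, and are incubated 44 h before luminescence detection.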
AMA1 RON2 block – inhibitors of Plasmodium falciparum AMA1-RON2 interaction. AlphaScreen AMA1-biotinylated RON2 peptide binding. AID 720542. hit rate 0.2% among 360,000. Potency, µM (highest dose often 58.2 µM), without a hit: at the highest dose activity change, negative = inhibition, actives largely listed as inhibitors;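 further: 0% = vehicle wells and -100% = peptide control; nearly all actives have a fitted effect of over 45% in size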
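AMA1 (3D7) with his tag at 25 nM final met compounds first, then biotinylated RON2 peptide at 25 nM; detection used donor plus acceptor beads, 10 µg/mL apiece, read by AlphaScreen after 30 min at room temperature.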
NS1 inh – influenza NS1 inhibition; Potency, µM (series often up to 46.1 µM), without a hit: at the top dose activity, positive = more growth; hit rate 0.4% among 270,000; AID 2326; calls by dose curve; further: actives are rising curves; nearly all actives have a fitted effect of over 50% in size
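S. cerevisiae expressing influenza A NS1, grown in glucose, washed, then diluted 1:100 into pH 6.0 -URA galactose medium with 23 nl compound. Growth recovery read as OD600; NS1-free strain serves as control.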
SARS PLP yeast – blocks SARS-CoV papain-like protease in a yeast assay. S. cerevisiae expressing SARS-CoV PLpro, growth rescue. Potency, µM (doses to about 32.9 µM), for the others: at the highest dose activity, positive = growth rescue, actives largely listed as activators. hit rate 0.19% among 330,000; calls by dose curve; further: 0% is about no effect; nearly all actives have a fitted effect of over 55% in size
An asterisk follows results filed as active; ? = inconclusive; / = no result given; [ ] = remark or other dose. Unless noted, the call rests on the fitted dose curve; in most records, active means well fitted curve in the direction sought with a large enough effect; inconclusive means small, poorly fitted or top-dose-only effect, or another doubt; inactive means no such curve, though single readings can be large; an effect the other way counts as inactive or inconclusive. Potency means the concentration at half of the fitted maximal effect.

SMILES	Pf growth 48h	Pf growth 96h	HCV inh	AMA1 RON2 block	NS1 inh	SARS PLP yeast
CCCNC(=O)Cn1cnc2sc(C(=O)NCCN(CC)CC)c(C)c2c1=O	24%	130%	-7%	-5%	1%	3%
Cc1cccc(COCC(Cc2ccccc2)N2CCN(C(=O)c3cc(Cl)cc(Cl)c3)CCC2=O)c1 (configuration not stated)	?	15µM*	-2%[8.37 µM]	-2%	24%	-10%
O=C(CN1CCCc2ccccc21)N/N=C/c1ccccc1	-4%	-9%	-4%	14%	0%	8%
COc1cc(/C=C2\C(=N)N3N=C(S(C)(=O)=O)SC3=NC2=O)ccc1OC(=O)c1ccco1	-24%	?	18%	27%	13%	-2%
CC(=O)CC(=O)NC(=NC1CCCCC1)Nc1nc(C)cc(C)n1	?	/	11µM*	1%	?	1%
CC1CCN(C2=C(NS(=O)(=O)c3ccc(Cl)cc3)C(=O)c3ccccc3C2=O)CC1	7.4µM*	1.5µM*	2%	?	6%	-28%
COc1ccccc1NC(=O)C(=O)N/N=C/c1ccc([N+](=O)[O-])s1	2.6µM*	1.7µM*	-16%	14%	-9%	-2%
Cc1ccc(-n2nc3c(c2NC(=O)c2ccco2)CS(=O)(=O)C3)c(C)c1	-6%	?	3%	0%	12%	13%
O=C(CSc1ccc(Cl)cc1)Nc1ccccc1N1CCN(C(=O)c2ccc(Cl)cc2)CC1	4.1µM*	?	?	5%	?	28%
COc1ccc(CCNC(=O)Cn2nnc(C(=O)Nc3cccc(C)c3C)c2N)cc1OC	-5%	1.9µM*	?	-10%	6%	-1%
Cc1ccc(S(=O)(=O)N(C)c2ccc(C(=O)NCC(c3ccccc3)N3CCCC3)cc2)cc1 (configuration not stated)	/	/	/	-9%	/	/
S=c1[nH]nc(-c2ccc3ccccc3n2)n1-c1cc(Cl)cc(Cl)c1	12%	4.1µM*	?	42%	9%	17%
Cc1cc(-c2nc3cccnc3s2)ccc1NS(=O)(=O)c1ccc2c(c1)OCCO2	-2%	46%	8%	0%	?	-3%
CCC(=O)N1CCc2cc(Br)cc(S(=O)(=O)N3CCCC(C(=O)NC(C)(C)C)C3)c21 (configuration not stated)	1.2µM*	?	-4%	0%	7%	-1%
O=C(CCC1CCCCC1)NCCS(=O)(=O)N1CCN(c2ccccc2)CC1	1%	16%	1%[8.37 µM]	-20%	/	-4%
CC1=C(C(=O)Nc2ccccc2C)C(c2ccc(C)o2)NC(=S)N1 (configuration not stated)	19%	7%	13%	16%[2.32 µM]	2%	-3%
COc1ccccc1NC(=O)c1sc2nc(-c3ccco3)ccc2c1N	13%	/	7%	22%	-32%	-11%
COc1ccc(C(=O)c2coc(-c3ccccc3C(=O)O)c2C(=O)O)cc1	4%	25%	4%	-12%	-15%	14%
Nc1nnnn1/N=C/c1ccccn1	27%	6.6µM*	8%	46%	9%	11%
CCCN(CC(=O)Nc1cc(Cl)ccc1Cl)C(=O)c1ccccc1SCC(=O)N1CCCC1	?	-28%	12%	27%	/	2%
O=C(Nc1cccc2ccccc12)c1ccc([N+](=O)[O-])s1	12µM*	5.2µM*	?	-1%	-29%	-25%
CCOC(=O)C(Cc1c[nH]c2ccc([N+](=O)[O-])cc12)(NC(C)=O)C(=O)OCC	/	/	-8%	-4%	/	/
Cn1c(/C=C/c2ccc([N+](=O)[O-])o2)nc2ccccc2c1=O	?	?	2µM*	9%	-94%	-20%
COc1ccc(/C=C/C(=O)c2ccccc2)cc1COc1ccccc1F	?	?	?	11%	15%	3%
CCOC(=O)C1=C(C)NC(C)=C(C(=O)OCC)C1c1ccc(OC)cc1	?	-13%	-26%	-33%	-3%	13%
SMILES	Pf growth 48h	Pf growth 96h	HCV inh	AMA1 RON2 block	NS1 inh	SARS PLP yeast
COc1ccccc1CNC(=O)c1cc(C2CC2)nc2c1cnn2C(C)C	0.93µM*	0.74µM*	1µM*	-10%[11.6 µM]	/	-1%
CNC(=O)c1nc(C)n(-c2ccc(Cl)cc2Cl)n1	-13%	?	13%	38%	/	0%
CC(C)c1ccc(NC(=O)COc2ccc(F)cc2C(=O)c2cnn(-c3ccccc3)c2)cc1	-67%	?	?	-17%[2.32 µM]	?	3%
C[C@H](CO)N1C[C@H](C)[C@@H](CN(C)Cc2cccc3c2OCCCO3)OCc2cnnn2CCCC1=O	/	/	/	3%	/	/
Cc1ccc(-c2cc(C(F)F)n3ncc(C(=O)N4CCCc5ccccc54)c3n2)cc1	?	94%	5%	4%	-6%	2%
CCN(CC)S(=O)(=O)c1cccc(-c2nnc(SCC(=O)NCCC3=CCCCC3)n2N)c1	-16%	12µM*	-26%	-17%	-12%	-8%
Cc1cc2c(c(=O)n1Cc1ccc3c(c1)OCO3)C(c1cccnc1)C(C#N)=C(N)O2 (configuration not stated)	12µM*	-12%[5.75 µM]	-14%	-11%	1%	?
COc1ccc(CNC(=O)CNC(=O)c2ccc(C(C)(C)C)cc2)cc1OC	?	?	-8%	0%	3%	2%
CN(C)Cc1c(O)ccc2c1O/C(=C\C=C\c1ccccc1)C2=O	1.7µM*	-8%	-11%	0%	?	-2%
Cc1c(CN2CCC(CO)(Cc3cccc(C(F)(F)F)c3)CC2)c2ccccc2n1C	3.7µM*	?	?	-28%	2%	-2%
COc1ccc(C(C)=O)cc1COC(=O)C1CCN(C(=O)c2ccc(Cl)cc2)CC1	/	/	-3%	-4%	/	-2%
N#CCCN(Cc1ccccc1)C(=O)c1nccnc1C(=O)O	9%	2%	0%	-20%	4%	1%
COc1ccc(CCC(=O)Nc2cc(S(=O)(=O)N3CCCCC3)ccc2N(C)C)cc1	10µM*	?	12%	-8%	/	2%
COCCNC(=S)N1CCc2cc(OC)c(OC)cc2C1COc1ccc(C(C)C)cc1 (configuration not stated)	12µM*	8.3µM*	?	?	4%	-2%
O=C(CCc1nc(-c2ccccc2Cl)no1)Nc1cccnc1	14%	0%	13µM*	7%	2%	1%
CC1(C)SC(=S)N(/N=C/c2ccccc2O)C1N(O)C(=O)Nc1ccccc1 (configuration not stated)	-27%	38%	11µM*	42%	-4%	3%
CC(=O)N1c2ccc(S(=O)(=O)N3CCC(C(=O)NCc4ccccc4Cl)CC3)cc2CC1C (configuration not stated)	?	9.3µM*	9%	1%	-2%	24%
Cc1ccc2c(c1)c(-c1ccccc1)nc1nnnn12	1%	30%	-6%	6%	3%	-1%
CC(C)(C)c1ccc(-c2noc(-c3ccc4c(c3)CCO4)n2)cc1	119%	183%	?	3%	2%	-2%
C=CCn1c(SCC(=O)c2ccc(O)c(O)c2)nnc1-c1ccc(OC)cc1	2.6µM*	?	?	70%	/	-1%
